Measured values from ChEMBL document CHEMBL3988442, “University of Dundee, Small-Polar-MMV Screening Library” (2021).
The whole screen tested about 85,000 compounds, of which about 440 (0.52%) showed an effect of 50% or more. The entries come from a sample that favours strong results as a whole.

Assay: In vitro enzyme assay to detect hydrolysis of chlorophenol red-beta-D-[…] directly proportional to the number of Toxoplasma stably expressing beta-galactosidase
Format: functional, organism-based, Toxoplasma gondii
Parameters: scale not given: in the data most compounds retested in dose-response had high values

Row | SMILES | Percent Effect (50 µM) | Percent Effect (10 µM)
1 | COc1ccc2cc(C(=O)N(C)C)c(C)nc2c1 | -8.962% | –
2 | c1ccc(OCC2CC3(CCN(Cc4ccncc4)CC3)CO2)nc1 (stereo not drawn) | – | -2.51%
3 | COc1cccc(-c2noc(C3CCN(Cc4ccccc4C)C3)n2)c1.Cl (stereo not drawn) | – | 42.09%
4 | CC(c1nc(C2CC2)no1)N1CCN(CC(=O)N2CCOCC2)CC1 (stereo not drawn) | – | 3.194%
5 | Nc1nnc(SCc2ccc(Cl)s2)[nH]1 | 56.64% | –
6 | CCCC(C(=O)OCC)S(N)(=O)=O (stereo not drawn) | -4.644% | –
7 | O=C(NC1CCCC1)c1cnccn1 | 54.91% | –
8 | COCC(=O)N[C@H]1CN(CCS(C)(=O)=O)C[C@@H]1C(C)C | -7.194% | –
9 | Cn1nnnc1SCCNC(=O)c1cc(Cl)ccc1F | 98.81% | –
10 | COc1c(C(=O)NCC(C)C)nnn1Cc1ccccc1 | – | 74.28%
11 | CC(=O)N1CCN(c2nccn2C)CC1 | 15.57% | –
12 | CCc1nc(NCC(=O)N2CCOCC2)c2c(n1)c(C)nn2CC | – | -2.271%
13 | CCN1CCN(Cc2c(-c3ccco3)[nH]c3ncccc23)CC1 | – | -25.08%
14 | COc1ccc2[nH]cc(-c3ccnc(N4CCC(C)CC4)n3)c2c1 | – | 11.49%
15 | CN(C)[C@@H]1CN(C(=O)c2cccn2C)C[C@H]1CO | -4.756% | –
16 | CC(C)(C)NCc1ccc(OCc2ccc3c(c2)OCCO3)cc1.Cl | – | -4.151%
17 | CCNC(C)(C)C(=O)N(C)Cc1ccc(OC)c(F)c1 | 94.51% | –
18 | CN(C)C(=O)Nc1cc(F)cc(F)c1 | 57.68% | –
19 | NCc1ccccc1OC(F)(F)F | 14.39% | –
20 | Cc1nccc(C(=O)NCC(C)(C)CN(C)C)n1 | 2.804% | –
21 | O=C(NCCc1nnc[nH]1)C1SCCc2ccccc21 (stereo not drawn) | -20.61% | –
22 | O=C(c1cc(Cl)ccc1O)N1CCOCC1 | 6.297% | –
23 | Cc1cnc(C(NC(=O)NCc2nc(C3CC3)no2)C2CC2)s1 (stereo not drawn) | – | 2.41%
24 | OCCNCCNCc1ccc(-c2ccccc2)o1 | 1.266% | –
25 | OC1CCCN(CCOc2ccccc2)C1 (stereo not drawn) | 1.087% | –
26 | CCc1nccn1CCNC(=O)Cn1nc(C)cc1N | 0.7856% | –

Row | SMILES | Percent Effect (50 µM) | Percent Effect (10 µM)
27 | Cc1nc(C2CCCN2CC(=O)NCCc2ccsc2)no1 (stereo not drawn) | – | 7.324%
28 | O=C(CN1C(=O)CC2(CCCCC2)C1=O)NC1CC1 | -7.096% | –
29 | CS(=O)(=O)N1CCC(CN)C1 (stereo not drawn) | 0.02635% | –
30 | CCOc1ccc2ccccc2c1CNCC1CCS(=O)(=O)C1.Cl (stereo not drawn) | – | -7.781%
31 | CCCc1noc(COc2nc(C)no2)n1 | 3.348% | –
32 | Clc1ccccc1C1(c2ccnc(C3CCCC3)n2)CCNCC1 | – | 92.51%
33 | CCCc1nc(C)cc(NCCO)n1 | 22.28% | –
34 | COc1cccc(-c2cc(C(=O)Nc3nc[nH]n3)[nH]n2)c1 | – | 20.51%
35 | CCn1nc(C)c2nc(C(C)C)nc(NC)c21 | – | 39.93%
36 | O=C(O)C(F)(F)F.O=C([C@H]1CN(Cc2ccc(F)cc2)C[C@H]2OCC[C@@H]12)N1CCCO1 | – | 0.4926%
37 | Cc1ncc(CN2CCOC(c3ccc(-c4cnn(C)c4)cn3)C2)s1 (stereo not drawn) | – | -14.87%
38 | Cc1nn(C)c2c(N3CCN(C)CC3)nc(C3CC3)nc12 | – | 7.951%
39 | O=C(CC1CSCCN1)NCCc1ccc(F)cc1F (stereo not drawn) | 0.8144% | –
40 | CC(C)c1nc2c(n1C)CCN(Cc1cccc(C(N)=O)c1)C2 | – | -1.993%
41 | Cc1ccc(F)c(S(=O)(=O)N2C[C@H](C3CC3)[C@@H](N)C2)c1 | 7.08% | –
42 | C1Cc2nc(CCNc3nc(C4CC4)nc4c3CCNCC4)sc2C1 | – | 77.67%
43 | COC(=O)c1cccc(COC(=O)CCNC(C)=O)c1 | -1.212% | –
44 | COCc1nc(CCN)no1 | -5.41% | –
45 | Cc1nc(CC(=O)NCc2csc(N3CCCC3)n2)cs1 | – | -6.671%
46 | CC(C)N1CCC(c2n[nH]cc2-c2ccnc(N)c2)C1 (stereo not drawn) | – | 18.38%
47 | CCNC(=O)N1CCC(NC(=O)c2ccc(C)o2)CC1 | -1.852% | –
48 | OCCNCCNCc1ccc(-c2cccc(Cl)c2)o1 | 71.47% | –
49 | Cc1nnc2n1CCC(NC(=O)c1cnccn1)CC2 (stereo not drawn) | 2.489% | –
50 | CN1CC(NC(=O)CCC(=O)c2cccs2)CCC1=O (stereo not drawn) | -1.402% | –
51 | CCn1cc(CN(C)S(=O)(=O)c2ccccc2)cn1 | – | 61.21%
52 | COCc1ccccc1C(=O)N1CCCC(c2cc(C)[nH]n2)C1 (stereo not drawn) | – | -0.6285%

Row | SMILES | Percent Effect (50 µM) | Percent Effect (10 µM)
53 | NC(=O)CCC(=O)c1ccc2c(c1)OCCO2 | -23.48% | –
54 | CN(C)CC1CN(Cc2nc(-c3ccccn3)no2)CCO1 (stereo not drawn) | – | 86.82%
55 | Cn1cc(N)c(C(F)(F)F)n1 | -8.221% | –
56 | Cc1cc(CN)nc(N(C)C)n1 | 87.02% | –
57 | O=S1(=O)CCC(NC2CCNCC2)C1 (stereo not drawn) | 0.6188% | –
58 | CC1(c2ccccc2)CCCN(Cc2cncn2C2CCCC2)C1 (stereo not drawn) | – | 64.76%
59 | COC(=O)c1ccc(CN2CCCC(CO)C2)cc1 (stereo not drawn) | -14.35% | –
60 | O=C1CN(CC(=O)Nc2c(Cl)cccc2Cl)CCN1 | 55.2% | –
61 | CN(CCCC1CCCO1)C(=O)c1cccc(N)n1 (stereo not drawn) | 1.142% | –
62 | CCNS(=O)(=O)c1csc(C(=O)Nc2cc(C)on2)c1 | 60.53% | –
63 | CC(CC(=O)NCCCS(N)(=O)=O)c1cccc(F)c1 (stereo not drawn) | 3.903% | –
64 | CCc1ccccc1NC(=O)C1=NN(C)C(=O)CC1 | 53.5% | –
65 | COc1ccc(N2Cc3nc(N)ncc3C2=O)cc1Cl | – | -32.44%
66 | Cc1ccc(CN(C)C(=O)CN2CCCC(Cn3cncn3)C2)cc1 (stereo not drawn) | – | -19.93%
67 | COc1c(CNC2CCOc3ccccc32)c(C(C)C)nn1C (stereo not drawn) | – | 0.6462%
68 | CC(=O)NCCNC(=O)c1cc(Cl)c(Cl)n1C | -20.76% | –
69 | Cc1n[nH]c(SCCN)n1 | 7.335% | –
70 | Cc1ccc(CNC(=O)C2(C)CCCCC(=O)N2)o1 (stereo not drawn) | 14.66% | –
71 | CCc1ncc(C(=O)c2ccc(OC)cc2)n1C | – | -0.6627%
72 | Cc1cc(C(=O)NCCc2noc(C3CC3)n2)nn1C | 97.7% | –
73 | OCC1CCN(Cc2ccccc2)CC1 | -5.201% | –
74 | Clc1ccccc1C1(c2ccnc(C3CC3)n2)CCNCC1 | – | 61.01%
75 | O=C(O)C(F)(F)F.O=C([C@@H]1CCO[C@@H]2CCN(Cc3cccs3)C[C@H]21)N1CCCCO1 | – | -10.74%
76 | CN(C1CCCCC1)S(=O)(=O)N1CCNCC1 | 5.411% | –
77 | Cc1ccc(Br)c(NCC(=O)N2CCOCC2)c1 | 6.776% | –
78 | O=C(NCC1CCCO1)c1nc2c(s1)CCCN2Cc1ccccc1 (stereo not drawn) | – | -17.89%

Row | SMILES | Percent Effect (50 µM) | Percent Effect (10 µM)
79 | CC(C)C(=O)Nc1cccc(CN)c1 | -3.402% | –
80 | COC1CNc2ccccc2C1 (stereo not drawn) | -15.01% | –
81 | CN(C)CCCNCCC(c1ccccc1)C1CCOC(C)(C)C1.O=C(O)C(=O)O (stereo not drawn) | – | 13.16%
82 | COC(=O)c1snc(-c2ccccc2)c1N | 3.849% | –
83 | CCNC(=O)NCc1nn(CCN2CCCC2)c(=O)c2ccccc12 | – | 21.21%
84 | CCSCCC(C)N(C)C(=O)c1ccn(C)c(=O)c1 (stereo not drawn) | -4.294% | –
85 | O=C(CN1CCOCC1)N1CCCC(c2nnc[nH]2)C1 (stereo not drawn) | -8.944% | –
86 | CSc1ccc(CN(CCO)Cc2nccn2C)cc1 | – | 19.56%
87 | NC(=O)CCSc1nc2ncccn2n1 | -6.184% | –
88 | NC(=O)C1CCN(c2ncnc3ccsc23)CC1 | 0.8525% | –
89 | CC1(C)CNC(=O)c2nc(CCN3CCCC3)[nH]c2C1 | -0.3782% | –
90 | COCC(C)S(=O)(=O)N1CCCCC1 (stereo not drawn) | 6.357% | –
91 | COCC(N)c1ccccc1 (stereo not drawn) | 3.787% | –
92 | CC(C)c1cc(NC(=O)c2ccncc2)[nH]n1 | – | 64.12%
93 | CCn1nc(C)c2nc(C(C)C)nc(NCC(C)C)c21 | – | 49.36%
94 | CCOC(CNC(=O)c1ccnn1C)c1ccccc1 (stereo not drawn) | -0.4622% | –
95 | Cc1ncc(CNCCO)c2cc(C(=O)c3ccc(Br)cc3)oc12.Cl | – | 76.96%
96 | Cc1cccc(CC(=O)NCC2CCCNC2)c1 (stereo not drawn) | -6.216% | –
97 | COc1ccc(Nc2nc3c(C)nn(C)c3c(=O)n2C)cc1 | – | 8.6%
98 | C[C@@H]1CN(C(=O)c2cc(F)cc(C#N)c2)C[C@]1(C)O | 97.61% | –
99 | CCNC(=O)c1nnn(Cc2ccccc2)c1OC | – | -0.1195%
100 | CCC(N)(CC)CNS(=O)(=O)c1ccc2c(c1)CCO2 | -2.355% | –
101 | CCC(C(=O)Nc1ccc(C)cc1)N(C)C (stereo not drawn) | -1.57% | –
102 | COCCCC1CCNCC1 | 4.614% | –
103 | COc1ccc(CN)nc1 | 5.444% | –
104 | Cc1cc(CN2CCCC2)cc(Oc2ccc3c(c2)CC(CN)O3)c1 (stereo not drawn) | – | -8.923%

Row | SMILES | Percent Effect (50 µM) | Percent Effect (10 µM)
105 | Cc1cc(F)cc(NC(=O)NC[C@@H]2CCCN2)c1 | 21.68% | –
106 | CCCC(N)C(=O)N(C)Cc1cccc(N(C)C)c1 (stereo not drawn) | 89.59% | –
107 | O=C(O)C(F)(F)F.O=C1COC2(CCN(S(=O)(=O)C3CC3)CC2)CN1c1cccnc1 | – | 59.25%
108 | O=C(COc1ccccc1)NCCn1ccnc1 | -5.476% | –
109 | CNCC(C)CNC(=O)c1ccc(C(N)=O)nc1 (stereo not drawn) | -13.42% | –
110 | COCC(C)(CCO)NCc1cccc(F)c1 (stereo not drawn) | 2.377% | –
111 | CNCc1ccc(N)nc1 | 63.11% | –
112 | CCN1CN=C(NS(=O)(=O)c2ccc(C)cc2)NC1 | -65% | –
113 | CCN1CCN(c2nnc(-c3ccccn3)s2)CC1 | 1.346% | –
114 | c1ccc(-c2nn3c(CN4CCOCC4)nnc3s2)nc1 | – | 71.31%
115 | O=C(c1cnsn1)N1CCN(C2CC2)C(=O)C1 | 91.53% | –
116 | CC[C@H](C)[C@H](N)C(=O)NC | -8.555% | –
117 | Cc1ccccc1CC(=O)NCC(F)(F)F | -13.95% | –
118 | c1coc(CN2CCn3c(CN4CCOCC4)nnc3C2)c1 | – | 4.961%
119 | CC(CO)(CO)NC(=O)Nc1cc(Br)ccc1F | 12.92% | –
120 | NCC(O)c1ccc(-c2ccccc2)cc1 (stereo not drawn) | 100.3% | –
121 | Cc1nn(C)c2c(N3CCCC3)nc(C3CC3)nc12 | – | 10.42%
122 | O=C(OCC(F)(F)F)c1cccnc1 | -11.21% | –
123 | CC(C)(C)C(=O)CCN1CCCCC1 | 28.4% | –
124 | Cc1ccc(-c2cc(CNc3ncnc4c3CCNCC4)no2)cc1 | – | 59.71%
125 | NCc1ccncc1OCC(F)(F)F | 19.9% | –
126 | O=C(c1ccc(F)cc1)C(O)O | 0.6979% | –
127 | Cc1cc(=O)[nH]c(-n2nc(C3CC3)cc2N)n1 | – | 28.72%
128 | Cc1ccccc1CC(=O)N(C)C | -4.007% | –
